# Measurements: PubChem BioAssay (NCATS)
# Values joined by “and” are separate entries in the source; they are usually repeats but may differ in a detail not shown here. Equal entries are not always repeated. Records with an inconclusive call do not appear. Where a call stands in place of a potency, no number is given. More than one record can exist for a structure, and the calls need not agree. Unmarked numbers belong to inactive results. Active and inactive are the calls of the source. Calls follow the shape of the dose curve; as a rule, active = well fitted curve in the direction sought with a large enough effect; inconclusive = small, poorly fitted or top-dose-only effect, or another doubt; inactive = no such curve, though single readings can be large; an effect the other way counts as inactive or inconclusive.
# Tests used:
# CRL-7250 = normal cell line; test: Cytotoxic Profiling of Annotated Libraries Using Quantitative High-Throughput Screening (AID 1296008); details: Five cell lines viability, CellTiter-Glo ATP luminescence, 48-72 h; max response: stronger effect = lower value; also: nearly all actives have a fitted effect of over 60% in size
# How it was run: (§1)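 Cytotoxicity was measured as CellTiter-Glo ATP luminescence, read after 10 min at room temperature. Compound treatment of the cells lasted 48 or 72 hr at 37 degrees Celsius in a qHTS format.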
# HEK293 = test: as above; details: Five cell lines viability, CellTiter-Glo ATP luminescence, 48-72 h; max response: stronger effect = lower value
# How it was run: as §1
# HaCat [1] = test: as above; details: Five cell lines viability, CellTiter-Glo ATP luminescence, 48-72 h; max response: stronger effect = lower value
# How it was run: as §1
# KB-3-1 = test: as above; details: Five cell lines viability, CellTiter-Glo ATP luminescence, 48-72 h; max response: stronger effect = lower value
# How it was run: as §1
# NIH3T3 [2] = test: as above; details: Five cell lines viability, CellTiter-Glo ATP luminescence, 48-72 h; max response: stronger effect = lower value
# How it was run: as §1
# MCC-13 = test: qHTS assay to identify novel small-molecules to repurpose for Merkel cell carcinoma treatment (AID 1296009); details: MCC and control cell lines, CellTiter-Glo viability, 72 h; series mostly up to 46 µM; also: nearly all actives have a fitted effect of over 60% in size
# How it was run: (§2)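 Cell viability measured by CellTiter-Glo following 72 hr compound treatment at 37 degree celsius, with NPC and MIPE libraries tested in 8- and 11-point concentration series.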
# MCC-26 = test: as above; details: MCC and control cell lines, CellTiter-Glo viability, 72 h; series mostly up to 46 µM
# How it was run: as §2
# MKL-1 = test: as above; details: MCC and control cell lines, CellTiter-Glo viability, 72 h; series mostly up to 46 µM
# How it was run: as §2
# MKL-2 = test: as above; details: MCC and control cell lines, CellTiter-Glo viability, 72 h; series mostly up to 46 µM
# How it was run: as §2
# NIH3T3 [3] = test: as above; details: MCC and control cell lines, CellTiter-Glo viability, 72 h; series mostly up to 44.8 µM
# How it was run: as §2
# UISO = test: as above; details: MCC and control cell lines, CellTiter-Glo viability, 72 h; series mostly up to 46 µM
# How it was run: as §2
# WaGa = test: as above; details: MCC and control cell lines, CellTiter-Glo viability, 72 h; series mostly up to 46 µM
# How it was run: as §2
# C33A = test: Primary qHTS to identify gynecologic anti-cancer compounds using libraries of approved drugs and bioactive compounds (AID 1345084); details: Gynecologic cancer cell panel viability, ATPlite luminescence, 48 h; series mostly up to 57.5 µM; also: nearly all actives have a fitted effect of over 55% in size
# How it was run: (§3)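 Luminescence from the ATPlite ATP-monitoring reagent indicates viable cell number; lower signal means cytotoxicity. Cells received compound 16 h after seeding and were exposed for 48 h across five concentrations.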
# CAOV3 = test: as above; details: Gynecologic cancer cell panel viability, ATPlite luminescence, 48 h; series mostly up to 57.5 µM
# How it was run: as §3
# CASKI = test: as above; details: Gynecologic cancer cell panel viability, ATPlite luminescence, 48 h; series mostly up to 57.5 µM
# How it was run: as §3
# HACAT [4] = test: qHTS assay to identify novel small-molecules to repurpose for Merkel cell carcinoma treatment (AID 1296009); details: MCC and control cell lines, CellTiter-Glo viability, 72 h; also: nearly all actives have a fitted effect of over 60% in size
# How it was run: as §2
# HEK293T = test: as above; details: MCC and control cell lines, CellTiter-Glo viability, 72 h; at 44.8 µM (top of the series) unless noted
# How it was run: as §2
# [5] = at 44.8 µM (top of the series) unless noted
# Potency is read from the fitted curve at half-maximal effect.
smiles,measurement,setting,value
C[C@@]1(c2cc(-c3cncnc3)c(F)cc2F)CCSC(N)=N1,max response,CRL-7250,3.38% and -17.5%
same,max response,HEK293,1.85% and -22.9%
same,max response,HaCat [1],-8.12% and -24.8%
same,max response,KB-3-1,-3.27%
same,outcome,KB-3-1,inactive
same,max response,NIH3T3 [2],-1.07%
same,outcome,NIH3T3 [2],inactive
same,Potency,MCC-13,inactive
same,Potency,MCC-26,inactive
same,Potency,MKL-1,inactive
same,Potency,MKL-2,inactive
same,Potency,NIH3T3 [3],inactive
same,Potency,UISO,inactive
same,Potency,WaGa,inactive
same,Potency,C33A,inactive
same,Potency,CAOV3,inactive
same,Potency,CASKI,inactive
Cc1cnc(-c2cc(N3CCN(C(=O)CCS(C)(=O)=O)CC3)ncc2Cl)c(C)c1,max response,CRL-7250,2.67%
same,outcome,CRL-7250,inactive
same,outcome,HaCat [1],inactive
same,max response,KB-3-1,3.56% and 2.16%
same,outcome,NIH3T3 [2],inactive
same,outcome,HACAT [4]; [5],inactive
same,outcome,HEK293T,inactive
same,Potency,MCC-13,inactive
same,Potency,MCC-26,inactive
same,Potency,MKL-1,inactive
same,Potency,MKL-2,inactive
same,Potency,NIH3T3 [3],inactive
same,Potency,UISO,inactive
same,Potency,WaGa,inactive
same,Potency,C33A,inactive
same,Potency,CAOV3,inactive
same,Potency,CASKI,inactive
COc1nccc(-c2c(-c3ccc(F)cc3)ncn2C2CCC(O)CC2)n1 (centres undefined),max response,CRL-7250,2.19% and -0.385%
same,max response,HEK293,-17.3%
same,outcome,HEK293,inactive
same,max response,HaCat [1],-10.4%
same,outcome,HaCat [1],inactive
same,outcome,KB-3-1,inactive
same,max response,NIH3T3 [2],-1.87%
same,outcome,HACAT [4]; [5],inactive
same,outcome,HEK293T,inactive
same,Potency,MCC-13,inactive
same,Potency,MCC-26,inactive
same,Potency,MKL-1,inactive
same,Potency,MKL-2,inactive
same,Potency,UISO,inactive
same,Potency,C33A,inactive
same,Potency,CAOV3,inactive
same,Potency,CASKI,inactive
CNc1nc(Nc2ccc(C(=O)N3CCOCC3)cc2OC)ncc1Cl,max response,CRL-7250,2.63% and -2.16%
same,max response,HEK293,3.56% and -22.4%
same,outcome,HaCat [1],inactive
same,max response,KB-3-1,-5.95%
same,outcome,KB-3-1,inactive
same,outcome,HACAT [4]; [5],inactive
same,Potency,MCC-13,inactive
same,Potency,MCC-26,inactive
same,Potency,MKL-1,inactive
same,Potency,MKL-2,inactive
same,Potency,UISO,inactive
same,Potency,WaGa,inactive
same,Potency,C33A,inactive
same,Potency,CASKI,inactive
O=C1C(c2c(O)[nH]c3ccccc23)=Nc2ccccc21,outcome,CRL-7250,inactive
same,max response,HEK293,-1.42%
same,outcome,HaCat [1],inactive
same,outcome,KB-3-1,inactive
same,max response,NIH3T3 [2],2.3%
same,outcome,NIH3T3 [2],inactive
same,outcome,HACAT [4]; at 17.4 µM (top of the series),inactive
same,outcome,HACAT [4]; at 44.8 µM (top of the series),inactive
same,Potency,MCC-13,inactive
same,Potency,MCC-26,inactive
same,Potency,MKL-1,inactive
same,Potency,MKL-2,inactive
same,Potency,NIH3T3 [3],inactive
same,Potency,WaGa,inactive
same,Potency,C33A,inactive
same,Potency,CAOV3,inactive
same,Potency,CASKI,inactive
CC(C)CNc1ccnc(NCc2csc(-c3ccccc3)n2)n1,Potency,CRL-7250,1.3 µM (active)
same,max response,CRL-7250,-19.9%
same,Potency,HEK293,5.26 µM (active) and 1.64 µM (active)
same,Potency,HaCat [1],16.4 µM (active)
same,max response,HaCat [1],-4.23%
same,Potency,KB-3-1,14.6 µM (active)
same,Potency,NIH3T3 [2],23.1 µM (active)
same,max response,NIH3T3 [2],-17.2%
same,Potency,MCC-26,inactive
same,Potency,MKL-2,16.6 µM (active)
same,Potency,UISO,13.2 µM (active)
COc1ccc(CCC(=O)Nc2nc3ccc(Cl)cc3s2)cc1OC,max response,CRL-7250,1.51% and -1.65%
same,max response,HEK293,-26%
same,max response,HaCat [1],-6.83%
same,outcome,HaCat [1],inactive
same,max response,KB-3-1,-8.12% and -15.4%
same,max response,NIH3T3 [2],-12.1%
same,outcome,NIH3T3 [2],inactive
same,outcome,HACAT [4]; [5],inactive
same,Potency,MCC-13,inactive
same,Potency,MCC-26,inactive
same,Potency,MKL-1,inactive
same,Potency,MKL-2,inactive
same,Potency,NIH3T3 [3],inactive
same,Potency,UISO,inactive
same,Potency,WaGa,inactive
same,Potency,C33A,inactive
same,Potency,CAOV3,inactive
same,Potency,CASKI,inactive
CC1CCN(c2cc(N3CCN(C)CC3)ccc2NC(=O)c2cc(C#N)c[nH]2)CC1,outcome,CRL-7250,inactive
same,max response,HEK293,0.425%
same,max response,HaCat [1],2.9%
same,outcome,HaCat [1],inactive
same,max response,KB-3-1,9% and 4.39%
same,max response,NIH3T3 [2],3.51% and 0.269%
same,outcome,HACAT [4]; [5],inactive
same,Potency,MCC-13,inactive
same,Potency,MCC-26,inactive
same,Potency,MKL-1,inactive
same,Potency,MKL-2,inactive
same,Potency,UISO,inactive
same,Potency,WaGa,inactive
same,Potency,C33A,inactive
same,Potency,CAOV3,inactive
same,Potency,CASKI,inactive
CC(C)(OCc1nn(Cc2ccccc2)c2ccccc12)C(=O)O,max response,CRL-7250,1.06%
same,outcome,CRL-7250,inactive
same,max response,HEK293,0.564%
same,outcome,HEK293,inactive
same,max response,HaCat [1],3.78%
same,outcome,HaCat [1],inactive
same,max response,KB-3-1,5.01% and 9.63%
same,max response,NIH3T3 [2],2.54% and 3.58%
same,outcome,HACAT [4]; [5],inactive
same,outcome,HEK293T,inactive
same,Potency,MCC-13,inactive
same,Potency,MCC-26,inactive
same,Potency,MKL-1,inactive
same,Potency,MKL-2,inactive
same,Potency,UISO,inactive
same,Potency,WaGa,inactive
same,Potency,C33A,inactive
same,Potency,CASKI,inactive
Cc1ccccc1-n1c(Cn2nc(-c3cccc(O)c3)c3c(N)ncnc32)nc2cccc(C)c2c1=O,Potency,CRL-7250,2.64 µM (active)
same,outcome,CRL-7250,inactive
same,outcome,HaCat [1],inactive
same,max response,KB-3-1,4.26% and -1.18%
same,max response,NIH3T3 [2],-4.97%
same,outcome,NIH3T3 [2],inactive
same,outcome,HACAT [4]; [5],inactive
same,Potency,MCC-13,18.7 µM (active)
same,Potency,MKL-1,1.05 µM (active)
same,Potency,MKL-2,10.5 µM (active)
same,Potency,NIH3T3 [3],inactive
same,Potency,UISO,10.5 µM (active)
same,Potency,WaGa,0.118 µM (active)
same,Potency,C33A,inactive
same,Potency,CAOV3,inactive
same,Potency,CASKI,inactive
COc1ccc(-c2ccc3ncc4c(c3c2)n(-c2ccc(N3CCNCC3)c(C(F)(F)F)c2)c(=O)n4C)cn1,max response,CRL-7250,-103%
same,Potency,HEK293,9.2 nM (active)
same,max response,HEK293,-112%
same,Potency,HaCat [1],3.7 nM (active) and 58 nM (active)
same,Potency,KB-3-1,16.6 nM (active) and 41.1 nM (active)
same,Potency,NIH3T3 [2],0.0053 µM (active)
same,Potency,MCC-26,0.372 µM (active)
same,Potency,MKL-1,0.0296 µM (active)
same,Potency,MKL-2,0.0418 µM (active)
same,Potency,UISO,0.0235 µM (active)
same,Potency,C33A,11.2 µM (active)
same,Potency,CAOV3,2.51 µM (active)
same,Potency,CASKI,0.794 µM (active)
